Compound activity as filed in PubChem.
LASV entry inh – qHTS for Inhibitors of binding or entry into cells for Lassa Virus; Lassa virus pseudotype entry inhibition, cell reporter; Potency, µM (series often up to 37.9 µM), without a hit: at the top dose activity change, negative = inhibition, usual class: inhibitors; actives 1.2% (n = 300,000); calls by dose curve; tested in HEK293 cells; also: potency is read from the fitted curve at half-maximal effect; nearly all actives have a fitted effect of over 50% in size
HCV inhibitor – qHTS Assay for Inhibitors of Hepatitis C Virus (HCV). Potency, µM (highest dose often 41.8 µM), for inactives: at the top dose activity change, negative = inhibition, usual class: inhibitors. Huh7.5.1 HCVcc-Cre infection, luciferase reporter, 44 h. actives 3.4% (n = 340,000); active = well fitted inhibition curve with a large enough effect; inconclusive = small, poorly fitted or top-dose-only effect, or another doubt; inactive = no such curve, though single readings can be large or run the other way; also: potency is read from the fitted curve at half-maximal effect
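Reporter virus HCVcc-Cre (~0.5 moi) infects cells exposed to compound; seeding density 1,000 cells/well with 4 h settling beforehand. Luminescence, 15 sec read, taken 44 h post-infection following a 15 min RT substrate incubation.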
FMDV inh – High Throughput Screening for Foot and Mouth Disease Virus Antivirals; FMDV antiviral cell-based qHTS; Potency, µM (titrated, usually from 57.9 µM), for inactives: at the highest dose activity change, negative = inhibition, most hits filed as inhibitors; actives 1.2% (n = 410,000); calls by dose curve; tested in HEK293T cells; also: read-out not given here; potency is read from the fitted curve at half-maximal effect; nearly all actives have a fitted effect of over 45% in size
MARV entry inh – qHTS for inhibitors of binding or entry into cells for Marburg Virus. actives 1.8% (n = 300,000). Potency, µM (titrated, usually from 37.8 µM), for inactives: top-dose activity change, negative = inhibition, usual class: inhibitors. Marburg virus pseudotyped entry inhibition, cell reporter; calls by dose curve; tested in HEK293 cells; also: potency is read from the fitted curve at half-maximal effect
HCMV antiviral – qHTS Assay for inhibitors of the human cytomegalovirus (HCMV) | HFF cells, HCMV-luciferase reporter, 72 h; active compounds read low | activity change, negative = inhibition, % at 57.5 µM | actives 4.5% (n = 410,000) | AID 1259415, 2018; in the data active = activity change below about -60%; inconclusive = no clear call, values can overlap the other calls; inactive = above about -39%
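Human foreskin fibroblasts infected with luciferase-reporter HCMV at MOI 1 PFU/cell, compounds at two doses. Luciferase measured 72 h post infection; normalized to buffer-only basal and Salinomycin (10uM) controls.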
* = called active by the depositor; ? = inconclusive; / = not tested or not shown; [ ] = dose if it differs, or a comment. The list is not random: actives were taken first. Their share in the collection is about 7.9%. % is scaled to controls: 0 for no effect and ±100 for the full control effect.

SMILES	LASV entry inh	HCV inhibitor	FMDV inh	MARV entry inh	HCMV antiviral
COc1ccc2cc(S(=O)(=O)c3ccccc3)c(=O)oc2c1	/	4.4%	-29.9%	1.5%	-22.0
COc1ccc(NC(=O)CSc2nc(C)c3c(c2C#N)CCCC3)cc1	-12.6%	-28.7%	-16.7%	-14.5%	?
CCOC(=O)C1=C(CSc2nc3c(cc2C#N)CN(C)CC3)OC(N)=C(C#N)C1c1ccc(F)cc1 (stereo not given)	13.4%	10µM*	0.0%	?	-0.7
O=C(NN=Cc1cccc([N+](=O)[O-])c1)c1cc(-c2cccnc2)nc2ccccc12	/	?	28.2µM*	/	-14.0
Cc1ccc2[nH]c3c(c2c1)CN(C(=O)CN1CCN(c2cccc(C)c2C)CC1)CC3	?	6.31µM*	?	?	19.8
CCOC(=O)[C@]12Cc3c(cc(OC)c(OC)c3OC)[C@H]1N(C)C(=O)c1cc(OC)ccc12	/	/	10µM*	/	-100.9*
CCCn1c(=NC(=O)CS(=O)(=O)c2ccccc2)sc2cc(S(C)(=O)=O)ccc21	-16.3%	8.7%	-11.6%	-25.5%	?
Cc1ccc(C23CC4CC(CC(NC(=O)N5CCN(C)CC5)(C4)C2)C3)cc1	?	12.6µM*	-29.5%	?	-5.9
COc1ccc(NC(=O)CSc2nc(-c3ccccc3)cc(-c3cc(OC)c(OC)c(OC)c3)c2C#N)c(OC)c1	?	/	-7.4%	/	-10.1
Cc1ccc(CNC(=O)CCc2nc(-c3cccs3)no2)cc1	/	-10.7%	2.3%	/	-74.5*
Cc1ccc(C23CC4CC(CC(CC(=O)N5CCOCC5)(C4)C2)C3)cc1	8.2µM*	?	?	?	-37.5
O=C(COc1ccc(Cl)cc1)Nc1nc(-c2ccc(S(=O)(=O)N3CCOCC3)cc2)cs1	?	11.2µM*	?	?	-10.2
Nc1c(C(=O)OC2CCCCC2)c2nc3ccccc3nc2n1CC1CCCO1 (stereo not given)	-26.0%	10µM*	-16.4%	?	-12.1
CCOc1cccc2cc(-c3nc4ccc(C(=O)O)cc4[nH]3)c(=O)oc12	20.8%[46.1 µM]	/	11.2µM*	/	47.3
CCC12CN3CC(CC)(CN(C1)C3c1cccc(OC)c1O)C2=O (stereo not given)	-9.0%[46.1 µM]	/	-20.0%	-5.0%[46.1 µM]	-9.3
O=C(CS(=O)c1ccc(C(F)(F)F)cc1[N+](=O)[O-])Oc1ccccc1 (stereo not given)	?	?	28.2µM*	?	?
COc1ccc(-c2cc(C(=O)N3CCc4c(cnc(C)c4CNC(=O)c4ccsc4)C3)[nH]n2)cc1	/	/	-13.5%	/	/
O=C(N/N=C/c1cn(-c2ccccc2)nc1-c1cc2ccccc2o1)c1c[nH]c2ccccc12	?	11.2µM*	9.0%	?	64.0
CCSc1nc2c([nH]c3ccccc32)c(=O)n1-c1ccc(F)cc1	18.7%[46.1 µM]	/	-9.0%	/	-18.6
CC1(C)CC(=O)C(C(c2ccc(F)cc2)C2C(=O)CC(C)(C)CC2=O)C(=O)C1	-3.6%	-3.1%	-8.6%	1.1%	-26.9
CCCOc1ccc(F)cc1-c1cc(C(=O)Nc2ccc(OC)c(OC)c2)[nH]n1	/	/	-11.7%	/	-1.0
CC(=O)OC[C@H]1O[C@H](CC=NOC[C@@H](O)COCc2ccco2)C=C[C@H]1OC(C)=O	/	/	/	0.7%[14.2 µM]	/
CCOc1cccc2sc(N(CCN(C)C)C(=O)c3cc4ccccc4cc3OC)nc12	/	14.1µM*	-13.4%	/	-39.0
O=S(=O)(c1ccc(OC(F)(F)F)cc1)N1CCC(c2nnnn2-c2ccc(F)cc2)CC1	20.9%[46.1 µM]	/	-13.7%	0.1%[46.1 µM]	-73.1*
CCCCCc1cc(O)c2c3c(c(=O)oc2c1)CN(C)CC3	/	10µM*	9.7%	/	-34.5
Cc1ccc2[nH]c3c(c2c1)CCc1cn[nH]c1-3	?	14.1µM*	43.1%	2.2%	17.4
Cc1cc(=O)oc2cc(O)cc(O)c12	/	-23.1%	-17.9%	/	3.2
